Experimental data as given in the supplement of paper PMC6555819.

Tests used:
Test in all cases: PBM binding z-score (relative to random genomic background probes); higher = stronger binding; sequences stand for … in GC…GCGATTGACAGCGTAGAATGAAGG
[1] = tested on: FXR:RXRa (NR concentration 270 nM, RXRa partner concentration 90 nM)
Method in brief: (§1)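 Each nuclear receptor dimer, without ligand, was incubated for 1 h on custom Agilent 4×180K protein-binding microarrays. Binding was detected with antibodies against each partner (one per run), and scanned fluorescence was regression-normalized. The binding z-scores are referenced to random human genomic background probes.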

[2] = tested on: LXRa:RXRa (NR concentration 270 nM, RXRa partner concentration 90 nM)
Method in brief: as §1

[3] = tested on: LXRa homodimer (NR concentration 270 nM)
Method in brief: as §1

[4] = tested on: LXRb:RXRa (NR concentration 270 nM, RXRa partner concentration 90 nM)
Method in brief: as §1

[5] = tested on: LXRb homodimer (NR concentration 270 nM)
Method in brief: as §1

[6] = tested on: PPARa:RXRa (NR concentration 270 nM, RXRa partner concentration 90 nM)
Method in brief: as §1

[7] = tested on: PPARg:RXRa (NR concentration 180 nM, RXRa partner concentration 90 nM)
Method in brief: as §1

[8] = tested on: PPARg:RXRa 270nM:90nM, anti-RXR (NR concentration 270 nM, RXRa partner concentration 90 nM)
Method in brief: as §1

[9] = tested on: PPARg:RXRa 30nM:10nM, anti-RXR (NR concentration 30 nM, RXRa partner concentration 10 nM)
Method in brief: as §1

[10] = tested on: PPARg:RXRa 90nM:30nM, anti-RXR (NR concentration 90 nM, RXRa partner concentration 30 nM)
Method in brief: as §1

[11] = tested on: PPARg:RXRa DBDmut IVT, anti-RXR (DBD mutation: RXRa K156A/R161A, NR concentration 270 nM, RXRa partner concentration 90 nM)
Method in brief: as §1

[12] = tested on: PPARg:RXRa IVT, anti-PPARg (NR concentration 270 nM, RXRa partner concentration 90 nM)
Method in brief: as §1

[13] = tested on: PPARg DBDmut:RXRa IVT, anti-PPARg (DBD mutation: PPARg1 K132A/R137A, NR concentration 270 nM, RXRa partner concentration 90 nM)
Method in brief: as §1

[14] = tested on: PPARg DBDmut IVT, anti-PPARg (DBD mutation: PPARg1 K132A/R137A, NR concentration 270 nM)
Method in brief: as §1

[15] = tested on: PPARg homodimer (NR concentration 180 nM)
Method in brief: as §1

[16] = tested on: PXR:RXRa (NR concentration 270 nM, RXRa partner concentration 90 nM)
Method in brief: as §1

[17] = tested on: PXR homodimer (NR concentration 270 nM)
Method in brief: as §1

[18] = tested on: RARa:RXR (NR concentration 270 nM, RXRa partner concentration 90 nM)
Method in brief: as §1

[19] = tested on: RARa homodimer (NR concentration 270 nM)
Method in brief: as §1

[20] = tested on: RARb:RXRa (NR concentration 270 nM, RXRa partner concentration 90 nM)
Method in brief: as §1

Sequence | PBM binding z-score [1] | PBM binding z-score [2] | PBM binding z-score [3] | PBM binding z-score [4] | PBM binding z-score [5] | PBM binding z-score [6] | PBM binding z-score [7] | PBM binding z-score [8] | PBM binding z-score [9] | PBM binding z-score [10] | PBM binding z-score [11] | PBM binding z-score [12] | PBM binding z-score [13] | PBM binding z-score [14] | PBM binding z-score [15] | PBM binding z-score [16] | PBM binding z-score [17] | PBM binding z-score [18] | PBM binding z-score [19] | PBM binding z-score [20]
CGTCCATGGTCAAGGTCAGTGAAAGAGACTCGAA | 1.92 | 1.67 | 0.03 | 1.6 | -0.273 | 2.38 | 1.13 | 1.68 | 0.0317 | 0.977 | 0.484 | 1.54 | -0.688 | -0.778 | 1.17 | 1.78 | 0.42 | 2.23 | 0.236 | 3.59
TGAATAAGGTTAAAGATCAGGGAACGTGGCGTCG | 2.83 | 2.57 | 0.114 | 1.71 | 0.337 | 3.91 | 4.41 | 5.68 | 4.08 | 5.9 | 1.52 | 2.45 | 0.601 | 0.358 | 1.06 | 1.73 | 0.429 | 3.27 | 0.953 | 2.35
TCTCGGAGGACACGAAGGTCGGAGCTTTCCAGAG | 0.628 | -0.0853 | -0.898 | -0.334 | -1.43 | 0.339 | -0.0942 | 1.17 | 1.87 | 1.67 | 1.25 | 0.119 | -2.18 | -1.55 | -0.462 | 0.265 | -0.139 | 0.366 | -1.24 | 1.81
GGAACGAGGGCAAGATGATAGCAGAGTTTGATGG | 0.506 | 0.313 | -0.287 | 0.0342 | -0.415 | 1.25 | 1.39 | 0.84 | 0.0817 | 0.398 | 3.59 | 2.4 | -0.698 | -0.398 | 0.136 | 0.418 | 0.432 | 0.145 | 0.345 | 2.19
TATACCGGGTCAAAGGCCAGAGTACGAATGTCGA | 5.68 | 5.19 | 1.56 | 3.95 | 1.32 | 6.35 | 8.61 | 7.39 | 6.12 | 7.45 | 2.58 | 5.47 | 0.885 | 1.2 | 2.12 | 3.61 | 0.647 | 4.89 | 0.935 | 3.88
AATACAGGGTCGTCGTAGGCCAGAGTACGCACAG | 2.12 | 1.97 | 0.0247 | 1.42 | 0.00201 | 2.91 | 1.93 | 1.36 | 0.194 | 0.808 | -0.0628 | 0.91 | 0.684 | 0.302 | 0.517 | 1.7 | 0.241 | 2.19 | 0.296 | 1.72
CCGACTGGGGCAAAGGGTACCATACTCAGTACGA | -0.124 | -0.144 | -0.41 | 0.194 | -1.06 | 3.81 | 8.34 | 7.63 | 6.97 | 8.88 | 3.56 | 4.9 | -0.131 | -0.788 | 1.03 | -0.113 | -0.353 | 0.544 | -0.388 | 1.11
CGTCCATGGTCATAGGAGGTCAGTGAAGACAGAT | 1.81 | 3.6 | 1.31 | 2.3 | -0.0706 | 2.59 | 0.994 | 1.19 | -0.128 | 0.421 | 0.484 | 2.01 | -0.127 | -0.368 | 2.09 | 3.77 | 0.616 | 2.79 | 0.333 | 2.91
GCTAGCAGGCCATTTGGGTTACTCAATGACGGGC | -0.367 | -0.587 | -0.387 | -0.709 | -0.959 | 0.0439 | 0.457 | -0.378 | -0.68 | -0.152 | 0.933 | 0.903 | -0.422 | -0.474 | -0.558 | -0.229 | -0.482 | 0.178 | -0.714 | 0.189
CAAACTACGTCACAGAGGTCAAAGTCCGTGCGTA | 4.81 | 5.44 | 5.72 | 5.02 | 1.87 | 5.12 | 3.52 | 4.59 | 1.9 | 3.91 | 0.625 | 2.48 | 1.33 | 0.372 | 2.66 | 5.74 | 2.1 | 5.74 | 1.25 | 3.98
TGAATGAGGTTAAACATCAGGGAACGTGGCGTCG | 3.51 | 2.57 | -0.0319 | 1.69 | -0.0141 | 3.88 | 2.33 | 2.74 | 1.06 | 1.93 | 2.85 | 2.57 | 1.51 | 0.325 | 0.272 | 1.7 | -0.296 | 2.29 | 0.112 | 2.13
CCTCGGAGGACAACAGGAGGCCAGAGCTGCCAGA | -0.418 | -0.512 | -0.358 | -1.07 | -0.956 | -0.509 | 0.0998 | -0.942 | -0.765 | -0.807 | -0.393 | -0.707 | -0.633 | -1.31 | -0.602 | -0.549 | -0.283 | -0.45 | -0.398 | 1.07
TCATATAGGTAAAGGTGAAACTCGAACGATATGA | 0.837 | 1.52 | -0.0632 | 1.7 | -0.204 | 3.58 | 4.46 | 4.88 | 4.59 | 5.12 | 4.08 | 4.59 | 1.59 | 2.12 | 1.36 | 1.13 | -0.357 | 1.76 | 0.238 | 2.05
GCGATTGGGGCATCAGCAGGTTACCATAACTTAA | 0.0293 | -0.187 | -0.243 | 1.24 | -0.0268 | 0.814 | 0.255 | -0.0261 | -0.258 | -0.582 | 1.79 | 0.996 | -0.746 | -0.408 | 0.245 | 0.113 | -0.0157 | 0.281 | -0.368 | 0.823
